Screening results: PubChem BioAssay, National Center for Advancing Translational Sciences (NCATS)
Rows were chosen to be rich in hits. Some 19% of all compounds tested hit in one or more screens of this group.
DT40 TDP1 CPT: DT40-hTDP1 cell growth loss with CPT. chicken DT40 Tdp1-/-;hTDP1 cells + 20 nM CPT, ATP luminescence, 48 h. Potency, µM (highest dose often 46.2 µM), without a hit: at the highest dose activity change, negative = growth inhibition, most hits filed as inhibitors. 12% of 420,000 active. AID 686979; note: potency is the fitted concentration of half-maximal effect; nearly all actives have a fitted effect of over 55% in size
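Cell growth measured by CellTiter-Glo luminescence after a minimum 48 h, 37 C compound exposure with 20 nM CPT in Tdp1-knockout DT40 cells stably expressing hTDP1, seeded 400/well; qHTS titration format.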
HT1080 IDH1KD tx: kills HT-1080 cells with IDH1 knockdown; HT-1080 IDH1 knockdown viability, ATP luminescence, 48 h; Potency, µM (series often up to 46.1 µM), inactives show at the highest dose activity, negative = toxicity, usual class: cytotoxic; 2% of 360,000 active; AID 686971;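 note: potency is the fitted concentration of half-maximal effect; 0% = DMSO wells and -100% = cell-free medium wells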
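Viability of IDH1-knockdown HT-1080 fibrosarcoma cells was assessed by CellTiter-Glo after 48 h at 37 °C with titrated compound; concentration-effect curves were classified by fit quality and response size.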
DT40 TDP1 no CPT: qHTS for Inhibitors of human tyrosyl-DNA phosphodiesterase 1 (TDP1): qHTS in cells in absence of CPT; DT40 Tdp1-/- hTDP1 cells, no CPT, ATP luminescence, 48 h; Potency, µM (doses to about 46.2 µM), for the others: at the highest dose activity change, negative = growth inhibition, actives largely listed as inhibitors; 15% of 420,000 active; note: potency is the fitted concentration of half-maximal effect; nearly all actives have a fitted effect of over 55% in size
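Compound effects on proliferation are scored in DT40 Tdp1-/-;hTDP1 cells in the absence of CPT. ATP levels (CellTiter-Glo luminescence) are recorded after a ≥48 hr, 37 °C incubation.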
HT1080NT lethal: kills 2HG-producing HT-1080-NT fibrosarcoma cells. HT-1080-NT fibrosarcoma viability, CellTiter-Glo ATP luminescence, 48 h. Potency, µM (highest dose often 46.1 µM), for inactives: top-dose activity, negative = less viability, usual class: cytotoxic. 1.6% of 360,000 active. AID 686970;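 note: NT is the 2HG producing partner of a matched IDH1 knockdown line; potency is the fitted concentration of half-maximal effect; 0% = DMSO-treated cells and -100% = media-only wells without cells; nearly all actives have a fitted effect of over 55% in size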
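Read-out is CellTiter-Glo luminescence after 10 minutes at room temperature, following 48 hours' compound treatment of HT-1080-NT cells (750 cells/well, RPMI, 5% FBS, 37 degrees C).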
IL-1B inflam inh: inhibitors of inflammasome signaling (IL-1 beta secretion); THP-1 LPS/ATP IL-1B secretion, AlphaLISA, 16 h; hits give low values; activity change, % at 57.5 µM; 4.7% of 360,000 active; in the data active = activity change below about -50%; inconclusive = mostly about -30% to -49%
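Secreted IL-1B measured by AlphaLISA bead assay after 16 h compound exposure of THP-1 cells; compounds (final up to 57.5 uM) added 1 h before LPS (250 ng/mL) and ATP (1.25 mM) stimulation; lower signal means less secretion.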
The depositor's hits bear a star; ? = inconclusive; · = not tested or not shown. Unless noted, calls come from the whole dose curve; as a rule, active = well fitted curve in the direction sought with a large enough effect; inconclusive = small, poorly fitted or top-dose-only effect, or another doubt; inactive = no such curve, though single readings can be large; an effect the other way counts as inactive or inconclusive. Unless noted, % is set by controls: 0 for no effect and ±100 for the full control effect.

SMILES	DT40 TDP1 CPT	HT1080 IDH1KD tx	DT40 TDP1 no CPT	HT1080NT lethal	IL-1B inflam inh
COC(=O)c1ccc(OCC(O)CNC2CCCC2)cc1 (stereo unspecified)	-16%	24%	-15%	7%	17
O=C(NNC1=Nc2ccccc2SC1)c1ccc(F)cc1	?	?	23µM*	-29%	26
COc1cccc(-c2nc(C(=O)NCC3CCCO3)cc3c2[nH]c2ccccc23)c1 (stereo unspecified)	2.6µM*	?	2.3µM*	?	?
Cc1nc2c(ccc3nc(NC(=O)c4ccc5c(c4)OCCO5)sc32)s1	16µM*	-1%	18µM*	1%	?
Cc1cc2nc(/C(C#N)=C/c3ccncc3)[nH]c2cc1C	18µM*	23µM*	16µM*	?	-16
COc1ccc(NC(=O)CNC(=O)C2CCCCC2)cc1OC	-18%	-6%	?	-7%	-6
CCC1c2ccccc2C(=O)C1C(N)=O (stereo unspecified)	-23%	15%	-5%	15%	1
O=C1OC(c2ccccc2)(N(Nc2ccccc2)c2ccccc2)c2ccccc21 (stereo unspecified)	?	-25%	23µM*	?	-3
COc1ccccc1C(=O)NCc1ccccc1	?	-1%	-15%	-1%	9
CN(C)CCCNc1c2c(nc3ccccc13)CCC2	?	-19%	15µM*	-29%	-69*
COc1cc2[nH]c(=S)n(C3CCN(Cc4ccccc4)CC3)c(=O)c2cc1OC	?	5%	18µM*	4%	23
Cc1ccc(N(CC(=O)N2CCN(c3ccc(F)cc3)CC2)S(=O)(=O)c2c(C)nn(C)c2C)cc1	?	8%	?	-3%	-25
Cc1onc(-c2c(F)cccc2Cl)c1C(=O)Nc1nccs1	3%	-1%	?	-22%	17
CCCOc1ccc(CN(C(=O)c2nc(SC(C)C)ncc2Cl)C2CCS(=O)(=O)C2)cc1 (stereo unspecified)	?	·	15µM*	·	·
O=C(Nc1cccs1)Nc1cc(C(F)(F)F)ccc1Cl	?	·	16µM*	·	·
C[C@H](CO)N1C[C@H](C)[C@@H](CN(C)S(=O)(=O)c2ccccc2)Oc2c(NC(=O)Nc3ccc4c(c3)OCO4)cccc2C1=O	16µM*	-4%	?	1%	-61*
COC(=O)[C@H](CC(C)C)N1Cc2cc(OC)cc(OC)c2-c2ccccc2S1(=O)=O	?	-3%	16µM*	-7%	-7
O=C(c1ccc(Cl)cc1)N1CCC(c2ccncc2)CC1	?	·	-72%	·	·
COC(=O)[C@H](CC(C)C)NC(=O)NCCC1=CCCCC1	-4%	16%	-5%	11%	·
COc1ccc(-c2ccc3c(c2)O[C@H](CN(C)C(=O)Nc2ccccc2F)[C@@H](C)CN([C@H](C)CO)S3(=O)=O)cc1	23µM*	-23%	16µM*	-16%	12
CCOC(=O)c1noc2ncn(Cc3ccc([N+](=O)[O-])cc3)c(=O)c12	-16%	·	-8%	·	·
CCc1nc2ccc(C(=O)NCc3ccccc3OC)cn2c1N(CC)CCN(C)C	-3%	-4%	-9%	0%	?
COc1ccc(-c2ccc3c(c2)S(=O)(=O)c2cccc(C(=O)NCCOc4ccccc4)c2C3=O)cc1OC	18µM*	3%	?	10%	16
CCN(C(=O)COC(=O)C(C)(C)Oc1ccc(Cl)cc1)c1c(N)n(Cc2ccccc2)c(=O)[nH]c1=O	-15%	-2%	?	-8%	-10
c1ccc(-n2nnnc2-c2cccc3ccccc23)cc1	3.7µM*	8.2µM*	4.6µM*	5.8µM*	30
SMILES	DT40 TDP1 CPT	HT1080 IDH1KD tx	DT40 TDP1 no CPT	HT1080NT lethal	IL-1B inflam inh
Cc1cccc(-c2noc(CN(C)S(=O)(=O)c3cc(Cl)ccc3Cl)n2)c1	-28%	-9%	-29%	-14%	39
Nc1ccc(/C=C/C(=O)c2ccco2)cc1	-19%	1%	?	12%	-23
O=[N+]([O-])c1nn(-c2ccc3c(c2)OCCO3)n(O)c1=Nc1ccccc1	26µM*	2%	23µM*	-8%	15
Cc1ccc(OCC(=O)N/N=C\c2cn(C)c3ccccc23)c([N+](=O)[O-])c1	?	-2%	15µM*	-8%	16
C/C=C/C(=O)N1CC2(CC(c3cccc(NC(=O)COc4ccc(Cl)cc4)c3)=NO2)C[C@@H]1C(N)=O (stereo partly specified)	?	9%	-23%	11%	?
COC(=O)c1cc(C(=O)N2CCOCC2)cc([N+](=O)[O-])c1	-3%	12%	7%	8%	19
Cc1cc(C)cc(NC(=O)N2CCN(C)c3ncccc32)c1	9%	·	2%	·	·
Cc1csc(NCC(=O)c2c(C)[nH]c3ccccc23)n1	7%	·	12%	·	·
COc1ccc(C2CCc3cc4c(cc3C2=NOC(C)=O)OCO4)cc1OC (stereo unspecified)	21µM*	?	15µM*	0%	0
Cc1ccc(Nc2cc(-c3ccccc3)nc(C)n2)cc1	?	·	26µM*	·	·
Cc1ccc(N(Cc2ccccc2)C(=O)c2cc(S(=O)(=O)N3CCOCC3)ccc2Cl)cc1	12µM*	-17%	7.3µM*	-21%	?
O=C1CC2(CCN1)CCN(Cc1ccccc1)CC2	-2%	21%	-13%	15%	10
Cc1ccccc1NC1=NC(C)(C)N=C(N)N1	-2%	7%	-6%	8%	-6
COc1cccc(CNC(=O)c2c(O)nc3ccccn3c2=O)c1	-10%	·	?	·	·
